RXFP1 antag = RXFP1 (human) relaxin receptor antagonism | Q9HBX9 | HEK293-RXFP1, relaxin-stimulated cAMP HTRF, 30 min; hits give low values | activity change, negative = inhibition, % at 57.5 µM | actives 0.59% (n = 350,000);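 active = activity change of -60% or lower, but not beyond a set lower limit; inconclusive = change between -60% and -40%, or beyond the set limit; inactive = change above -40%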; also: % is scaled to controls: 0 for no effect and ±100 for the full control effect
Target sequence (Q9HBX9 whole entry, looked up): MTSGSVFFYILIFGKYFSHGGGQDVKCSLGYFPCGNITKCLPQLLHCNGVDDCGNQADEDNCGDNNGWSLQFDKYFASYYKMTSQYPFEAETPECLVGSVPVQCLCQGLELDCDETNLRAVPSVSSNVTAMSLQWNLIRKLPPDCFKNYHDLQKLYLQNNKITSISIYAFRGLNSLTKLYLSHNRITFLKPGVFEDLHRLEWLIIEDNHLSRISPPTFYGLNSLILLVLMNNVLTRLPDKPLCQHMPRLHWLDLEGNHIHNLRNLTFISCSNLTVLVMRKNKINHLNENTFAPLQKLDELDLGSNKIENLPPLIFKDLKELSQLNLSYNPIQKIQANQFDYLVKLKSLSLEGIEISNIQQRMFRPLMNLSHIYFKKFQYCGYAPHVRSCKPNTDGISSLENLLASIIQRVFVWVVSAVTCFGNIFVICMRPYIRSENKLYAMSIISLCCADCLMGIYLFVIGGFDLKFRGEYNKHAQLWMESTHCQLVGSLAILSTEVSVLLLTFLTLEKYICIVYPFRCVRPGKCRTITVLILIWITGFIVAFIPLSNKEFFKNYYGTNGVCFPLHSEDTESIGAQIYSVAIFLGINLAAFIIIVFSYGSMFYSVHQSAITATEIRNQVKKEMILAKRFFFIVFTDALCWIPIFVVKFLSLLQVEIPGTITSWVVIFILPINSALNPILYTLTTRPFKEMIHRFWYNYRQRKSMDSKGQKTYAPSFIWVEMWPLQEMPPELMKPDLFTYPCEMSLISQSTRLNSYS
gsp agonist = agonists of gsp mutant (McCune-Albright syndrome); Potency, µM (titrated, usually from 76.9 µM), without a hit: at the top dose activation (cAMP increase), most hits filed as activators; actives 0.13% (n = 340,000); AID 624287; gsp mutant cells, cAMP HTRF, 30 min; active = well fitted activation curve with a large enough effect; inconclusive = small, poorly fitted or top-dose-only effect, or another doubt; inactive = no such curve, though single readings can be large or run the other way; cell line not stated here;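 also: phosphodiesterase inhibitor Ro 20-1724 added with compounds to block cAMP breakdown; potency is read from the fitted curve at half-maximal effect; nearly all actives have a fitted effect of over 60% in size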
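Cells stably selected in G418 were plated at 2000/well, grown 16-24 hr, then given compounds in DMSO with the PDE inhibitor […] (300 uM solution added) for 30 min at 37C; cAMP was read by HTRF.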
RXFP1 agonist = agonists of human relaxin receptor RXFP1. Q9HBX9. actives 0.3% (n = 370,000). Potency, µM (series often up to 57.5 µM), for the others: top-dose activation, hits mostly activators. AID 2676. HEK293T-RXFP1 cAMP TR-FRET, 30 min; response scale: percent of porcine relaxin response, buffer zero; also: potency is read from the fitted curve at half-maximal effect; % is scaled to controls: 0 for no effect and ±100 for the full control effect; nearly all actives have a fitted effect of over 60% in size
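cAMP rise read by TR-FRET after 30 min, 37C compound exposure (up to 58 uM) in RXFP1-transfected HEK293 cells with Ro 20174 present. EC50 from Hill-equation fits, with 29 nM porcine relaxin as 100% and buffer as basal.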
PTHR1 ag = activates the human parathyroid hormone receptor PTHR1; Q03431; HEK293 GP2 PTHR1 cells, GloSensor cAMP luminescence, 1 h; Potency, µM (top dose mostly 115 µM), without a hit: at the top dose activation, most hits filed as activators; actives 0.075% (n = 410,000); AID 743266; also: potency is read from the fitted curve at half-maximal effect; nearly all actives have a fitted effect of over 55% in size
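HEK-293-derived GP2 cells expressing PTHR1 and a GloSensor cAMP reporter, 3,000/well, plated overnight, given luciferin plus IBMX (each 0.5 mM as added) for 1 h at 37 °C, then compound for 1 h at 37 °C. Luminescence was read after 15 min at room temperature.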
gsp antag = antagonists of gsp mutant (McCune-Albright syndrome); gsp-mutant cells, cAMP HTRF, 30 min; Potency, µM (top dose mostly 76.9 µM), for the others: top-dose activity change, negative = inhibition, usual class: inhibitors; actives 0.4% (n = 340,000); AID 624288; calls by dose curve; cell line not stated here;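 also: intracellular cAMP measured with PDE inhibitor Ro 20-1724 present during compound exposure; potency is read from the fitted curve at half-maximal effect; % is scaled to controls: 0 for no effect and ±100 for the full control effect; nearly all actives have a fitted effect of over 65% in size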
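Cells, 2000/well, grown 16–24 h in DMEM 10% FBS with 0.5 mg/ml G418, then compounds plus […] (300 uM addition stock), 30 min at 37C. cAMP read by HTRF (cAMP-d2 and anti-cAMP antibody-K in lysis buffer) after 30 min RT.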
* hit, by the source's call; i = inactive; ? = inconclusive; nt = no result shown; [ ] = dose if it differs, or a comment. In the library only some 1% were active in any assay of this set; here they are far more common. Unless noted, calls follow the shape of the dose curve; as a rule, active = well fitted curve in the direction sought with a large enough effect; inconclusive = small, poorly fitted or top-dose-only effect, or another doubt; inactive = no such curve, though single readings can be large; an effect the other way counts as inactive or inconclusive.

SMILES | RXFP1 antag | gsp agonist | RXFP1 agonist | PTHR1 ag | gsp antag
O=C(NCc1ccccc1Cl)C1CCCN(c2nc3ccccc3n3cccc23)C1 (centres undefined) | -28 | nt | 7% | i | nt
CC(C)CCNC(=O)c1ccc2c(c1)ncn2C1CCCC1 | -8 | -2%[15.4 µM] | 5% | -43% | 7.9µM*
Cc1c(C(=O)NNc2cc(=O)n(C)c(=O)n2C)cccc1[N+](=O)[O-] | 25 | ? | 14µM* | -23% | 12%
O=C(c1ccc(N2CCN(C(=O)c3cccc(F)c3)CC2)cc1)c1cccc(F)c1 | -5 | 3% | 1% | -24% | 32µM*
N#C/C(=N\Nc1cccc(C(F)(F)F)c1)C(=O)c1csc(-c2cccnc2)n1 | nt | -11% | 6% | -94% | 25µM*
N#CCCN1CCN(Cc2cc(-c3ccccc3)ccc2O)CC1 | 23 | ? | -1% | 16µM* | 8%
Cc1ccc(CN2CCN(CC(=O)NCc3ccccc3)CC2)cc1 | -99* | 3% | 1% | -14% | 1%
CCN(Cc1ccccc1)C(=O)C1CCC(CNS(=O)(=O)c2ccc3c(c2)CCCC(=O)N3)CC1 (centres undefined) | nt | nt | 3% | -32% | nt
CCOC(=O)N1CCN(CC(=O)c2ccc(O)c(C)c2O)CC1 | -26 | 15% | -2% | i | -2%
CCOc1ccccc1C(=O)N(Cc1ccco1)Cc1ccccc1F | -2 | nt | 5% | i | nt
CCC(CC)NC(=O)c1cccc([N+](=O)[O-])c1C | 0 | 29% | 6% | -23% | 1%
O=C(Cn1ncc2c3ccccc3n(Cc3cccc(Cl)c3)c2c1=O)Nc1ccc(F)cc1F | 2 | nt | 0% | 11% | nt
COc1ccc(C(=O)NCCN2CCN(C(=O)c3ccc(OC)c(OC)c3)CC2)cc1OC | -7 | -2%[15.4 µM] | 3% | -9% | 13%
Cc1ccc(N=C2NC(=O)/C(=C/C=C/c3ccco3)S2)cc1 | -67* | 30% | 2% | -6% | -11%
COc1cc(C)nc(N(C)S(=O)(=O)c2ccccc2Cl)n1 | -1 | -1% | 2% | -5%[57.5 µM] | 32µM*
O=C(CN1C(=O)c2ccccc2C1=O)Nc1ccc(S(=O)(=O)N2CCOCC2)cc1 | -82* | -8% | 2% | i | -1%
COC(=O)c1cc(CSc2nc3ccccc3c(=O)n2C)oc1C | 8 | -16% | 6% | -30% | 35µM*
CCOC(=O)c1cc(NC(=O)c2cccnc2)ccc1N1CCOCC1 | -13 | -2%[15.4 µM] | 1% | i | 13%
OCc1ccccc1SSc1ccccc1CO | -65* | -2%[15.4 µM] | nt | i | ?
Cc1cccc(NC(=O)/C(C#N)=C\c2cc(C)n(-c3ccc(C(=O)O)cc3)c2C)c1 | -35 | 5% | -1% | -25% | 25µM*
CC(C)(C)C(=O)OCOC(=O)C1N2C(=O)CC2S(=O)(=O)C1(C)C (centres undefined) | -13 | nt | nt | nt | nt
CCCNC(=O)c1c(C)nn(-c2cccc(C)c2)c1-n1cccc1 | -14 | nt | 5% | i | nt
CCN1CCN(c2cc(N3CCc4ccccc4C3)c(F)cc2[N+](=O)[O-])CC1 | -115* | -3% | 1% | -31% | 17%
CCC(=O)N1CCN(c2ccnc3cc(Cl)ccc23)CC1 | -5 | -31%[15.4 µM] | 1% | i | -4%
CC1Sc2ccc(S(=O)(=O)N3CCC(C(=O)NCC(C)c4ccccc4)CC3)cc2NC1=O (centres undefined) | -6 | ? | 0% | -28% | 28µM*
SMILES | RXFP1 antag | gsp agonist | RXFP1 agonist | PTHR1 ag | gsp antag
Clc1ccc(-c2nc(-c3cc4cc(Cl)ccc4o3)cs2)cc1 | 9 | -8% | 0% | -27% | 28µM*
CC(C)(C)c1ccc(/C([O-])=C(/C(=S)NCc2ccco2)[n+]2ccccc2)cc1 | nt | nt | 25µM* | nt | nt
Cc1cc(=O)[nH]c(SCC(=O)Nc2cccc(S(=O)(=O)N3CCOCC3)c2)n1 | 7 | 16µM* | 22% | -13% | 14%
Cc1ccc(C(=O)Nc2nc(-c3ccco3)c(-c3ccco3)s2)o1 | -81* | 7% | -3% | -17% | ?
CCCOc1ccc(C2C(C(=O)c3ccco3)=C(O)C(=O)N2CCN2CCOCC2)cc1OC (centres undefined) | nt | nt | 4% | nt | nt
CN(C)CCC1(C2=CCCC2)CC/C(=C/c2ccc(Cl)cc2)C1=O (centres undefined) | -73* | ? | nt | i | ?
CSc1ccc(S(=O)(=O)N(C)Cc2ccccc2)cc1 | 4 | -24% | -1% | i | 35µM*
Cc1cc(C)c(C#N)c(SCc2ccc(C(=O)O)cc2)n1 | -19 | -3% | -1% | i | 40µM*
N#C[C@H]1C[C@H]2C[C@@H]2N1C(=O)[C@@H](N)C12CC3CC(CC(O)(C3)C1)C2 | 10 | nt | nt | nt | nt
Cc1ccc(-n2c(O)c(/C=N/Nc3ccc(S(=O)(=O)N4CCOCC4)cc3[N+](=O)[O-])c3ccccc3c2=O)c(C)c1 | -94* | -27%[15.4 µM] | 0% | -34% | 40µM*
COCCCNC(=O)/C(C#N)=C/c1ccc(F)cc1 | -9 | 30%[15.4 µM] | 0% | -12% | 4%
Cc1oc(=O)oc1COC(=O)[C@@H]1N2C(=O)[C@@H](NC(=O)[C@H](N)c3ccccc3)[C@H]2SC1(C)C | -13 | nt | nt | nt | nt
CCc1cccc(C)c1NC(=O)c1cnn(-c2ccc(OC)cc2)c1C1CCN(C(=O)OC(C)(C)C)CC1 | -35 | nt | -1% | i | nt
CCN(C(=O)Cn1c(=O)n(-c2ccccc2)c(=O)c2ccc(C(=O)NCc3ccc4c(c3)OCO4)cc21)c1cccc(C)c1 | nt | nt | 0% | -13% | nt
COc1ccc(CCn2c(O)cc3nn(-c4nc5ccccc5s4)c(=O)c-3c2C)cc1 | -70* | -11%[15.4 µM] | 0% | -15% | 7%
Cc1cccc(C)c1NC(=O)CSc1ncc2c(n1)-c1ccc(Cl)cc1N(Cc1ccccc1)S2(=O)=O | 18 | nt | 10µM* | -29% | nt
CCOCCCNC(=O)c1cn(C)c2ccc(S(=O)(=O)N(C)C3CCCCC3)cc2c1=O | nt | nt | 0% | nt | nt
CS(=O)(=O)c1ncc(Cl)c(C(=O)Nc2ccc(N3CCOCC3)cc2)n1 | -14 | 1% | 0% | -31%[57.5 µM] | 2%
O=C(CCN1C(=O)/C(=C/c2ccccc2Cl)SC1=S)NNC(=O)c1ccccc1O | -71* | -16% | -4% | -16% | -23%
COc1ccc(CCNC(=O)c2cn(C)c3ccc(S(=O)(=O)N(C)C)cc3c2=O)cc1OC | nt | nt | -1% | i | nt
Cc1cccc(-n2c(-c3csc(C)c3)n[nH]c2=S)c1 | -66* | 8% | 4% | -18%[57.5 µM] | -33%
Cc1ccc(C)c(NC(=O)C(=O)NCCc2csc(-c3ccc(C(F)(F)F)cc3)n2)c1 | -12 | nt | 0% | i | nt
Cc1cccc(OC(=O)CSc2nnc(-c3ccc4c(c3)OCO4)o2)c1C | 1 | nt | 0% | i | nt
COc1cccc(CSc2nc3n(n2)C(c2cccs2)C(C(=O)Nc2ccccc2C)=C(C)N3)c1 (centres undefined) | 2 | nt | -1% | -9% | nt
O=C(CNS(=O)(=O)c1ccccc1)NCC(=O)OCc1ccc(C(=O)c2ccccc2)cc1 | -2 | -36% | 4% | -28% | -15%
